According to PubChem BioAssay AID1159580 (chemical genetic matrix, 2015):
About 2,000 (36%) of roughly 5,500 compounds were called active. Not shown: some 18% with an inconclusive outcome. Rule as the data show it: active = normalized growth mostly below about 0.91 (no sharp cut-off); inconclusive = no clear call, values can overlap the other calls; inactive = mostly above about 0.92. Some of the results follow.

Assay: chemical genetic growth profiling, strain panel (AID 1159580);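 also: tested at 20 µM; growth read once vehicle control cultures reached saturation at 30 °C; 1 = growth at the plate median or of vehicle wells; lower values mean less growth of the strain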
Conditions: growth OD

Measured: normalized growth

C=C[C@@](C)(O)CCC1C(=C)C[C@H](O)C2C(C)(C)CCCC12C (some centres not stated)
inactive: S. cerevisiae deletion strains, locus YJR075W, strain HOC1, active compounds read low 1.01 | S. cerevisiae deletion strains, locus YKL009W, strain mrt4, active compounds read low 1.01 | S. cerevisiae deletion strains, locus YKL068W, active compounds read low 1.01 | S. cerevisiae deletion strains, locus YKL085W, strain MDH1 (second series), active compounds read low 1.02 | S. cerevisiae deletion strains, locus YKL085W, strain MDH1, active compounds read low 1.02 | S. cerevisiae deletion strains, locus YKL160W, strain elf1, active compounds read low 0.981 | S. cerevisiae deletion strains, locus YKL190W, strain CNB1, active compounds read low 1.01 | S. cerevisiae deletion strains, locus YKR001C, strain vps1, active compounds read low 1.01 | S. cerevisiae deletion strains, locus YKR026C, strain gcn3, active compounds read low 0.992 | S. cerevisiae deletion strains, locus YKR091W, strain srl3, active compounds read low 0.991 | S. cerevisiae deletion strains, locus YLL001W, strain dnm1, active compounds read low 0.97 | S. cerevisiae deletion strains, locus YLL026W, active compounds read low 0.998 | S. cerevisiae deletion strains, locus YLL041C, strain sdh2, active compounds read low 0.984 | S. cerevisiae deletion strains, locus YLR027C, strain aat2, active compounds read low 0.995 | S. cerevisiae deletion strains, locus YLR039C, strain RIC1, active compounds read low 0.949 | S. cerevisiae deletion strains, locus YLR058C, strain SHM2, active compounds read low 1.01 | S. cerevisiae deletion strains, locus YLR102C, strain apc9, active compounds read low 1.03 | S. cerevisiae deletion strains, locus YLR113W, strain HOG1, active compounds read low 0.867 | S. cerevisiae deletion strains, locus YLR221C, strain rsa3, active compounds read low 0.968 | S. cerevisiae deletion strains, locus YLR258W, strain gsy2, active compounds read low 0.983 | S. cerevisiae deletion strains, locus YLR262C, strain YPT6 (second series), active compounds read low 0.876 | S. cerevisiae deletion strains, locus YLR262C, strain YPT6, active compounds read low 0.943 | S. cerevisiae deletion strains, locus YLR268W, strain sec22, active compounds read low 1.01 | S. cerevisiae deletion strains, locus YLR320W, strain mms22, active compounds read low 0.946 | S. cerevisiae deletion strains, locus YLR330W, strain CHS5, active compounds read low 1.01 | S. cerevisiae deletion strains, locus YLR342W, strain FKS1 (second series), active compounds read low 0.985 | S. cerevisiae deletion strains, locus YLR342W, strain FKS1, active compounds read low 0.976 | S. cerevisiae deletion strains, locus YLR357W, strain rsc2, active compounds read low 1.01 | S. cerevisiae deletion strains, locus YLR370C, strain arc18, active compounds read low 0.976 | S. cerevisiae deletion strains, locus YLR371W, strain rom2, active compounds read low 1.04 | S. cerevisiae deletion strains, locus YLR384C, strain iki3, active compounds read low 0.98 | S. cerevisiae deletion strains, locus YLR418C, strain cdc73, active compounds read low 0.994 | S. cerevisiae deletion strains, locus YML016C, strain PPZ1, active compounds read low 1 | S. cerevisiae deletion strains, locus YML032C, strain rad52, active compounds read low 1.05 | S. cerevisiae deletion strains, locus YML120C, strain ndi1, active compounds read low 0.99 | S. cerevisiae deletion strains, locus YML124C, strain tub3, active compounds read low 1.02 | S. cerevisiae deletion strains, locus YMR058W, strain fet3, active compounds read low 0.995 | S. cerevisiae deletion strains, locus YMR078C, strain ctf18, active compounds read low 1.03 | S. cerevisiae deletion strains, locus YMR125W, strain sto1, active compounds read low 1.01 | S. cerevisiae deletion strains, locus YMR129W, active compounds read low 0.985 | S. cerevisiae deletion strains, locus YMR205C, strain PFK2, active compounds read low 0.934 | S. cerevisiae deletion strains, locus YMR223W, strain ubp8, active compounds read low 1.02 | S. cerevisiae deletion strains, locus YMR231W, strain pep5, active compounds read low 0.999 | S. cerevisiae deletion strains, locus YMR263W, strain SAP30, active compounds read low 1.01 | S. cerevisiae deletion strains, locus YMR307W, strain GAS1, active compounds read low 1.01 | S. cerevisiae deletion strains, locus YNL067W, strain RPL9B, active compounds read low 0.996 | S. cerevisiae deletion strains, locus YNL071W, strain lat1, active compounds read low 0.928 | S. cerevisiae deletion strains, locus YNL128W, strain TEP1, active compounds read low 1.01 | S. cerevisiae deletion strains, locus YNL153C, strain GIM3, active compounds read low 1.01 | S. cerevisiae deletion strains, locus YNL183C, strain NPR1, active compounds read low 0.923 | S. cerevisiae deletion strains, locus YNL209W, strain ssb2, active compounds read low 0.998 | S. cerevisiae deletion strains, locus YNL233W, strain BNI4, active compounds read low 1.02 | S. cerevisiae deletion strains, locus YNL248C, strain rpa49, active compounds read low 0.984 | S. cerevisiae deletion strains, locus YNL250W, strain rad50, active compounds read low 1.03 | S. cerevisiae deletion strains, locus YNL271C, strain bni1, active compounds read low 1.03 | S. cerevisiae deletion strains, locus YNL298W, strain CLA4, active compounds read low 1.02 | S. cerevisiae deletion strains, locus YNL307C, strain MCK1, active compounds read low 1 | S. cerevisiae deletion strains, locus YNL322C, strain KRE1 (second series), active compounds read low 0.986 | S. cerevisiae deletion strains, locus YNL322C, strain KRE1, active compounds read low 1.01 | S. cerevisiae deletion strains, locus YNR049C, strain mso1, active compounds read low 0.994 | S. cerevisiae deletion strains, locus YNR052C, strain pop2, active compounds read low 1.02 | S. cerevisiae deletion strains, locus YOL006C, strain TOP1, active compounds read low 0.935 | S. cerevisiae deletion strains, locus YOL012C, strain htz1 1.27 | S. cerevisiae deletion strains, locus YOL147C, strain pex11, active compounds read low 1.02 | S. cerevisiae deletion strains, locus YOR001W, strain rrp6, active compounds read low 0.984 | S. cerevisiae deletion strains, locus YOR061W, strain CKA2, active compounds read low 1.01 | S. cerevisiae deletion strains, locus YOR069W, strain VPS5, active compounds read low 1.01 | S. cerevisiae deletion strains, locus YOR070C, strain gyp1, active compounds read low 0.986 | S. cerevisiae deletion strains, locus YOR080W, strain dia2, active compounds read low 0.998 | S. cerevisiae deletion strains, locus YOR083W, strain WHI5, active compounds read low 0.964 | S. cerevisiae deletion strains, locus YOR106W, strain vam3, active compounds read low 0.978 | S. cerevisiae deletion strains, locus YOR136W, strain idh2, active compounds read low 1.03 | S. cerevisiae deletion strains, locus YOR144C, strain elg1, active compounds read low 1.02 | S. cerevisiae deletion strains, locus YOR184W, strain ser1, active compounds read low 1.01 | S. cerevisiae deletion strains, locus YOR231W, strain MKK1, active compounds read low 0.923 | S. cerevisiae deletion strains, locus YOR265W, strain rbl2, active compounds read low 0.992 | S. cerevisiae deletion strains, locus YOR270C, strain vph1, active compounds read low 0.886 | S. cerevisiae deletion strains, locus YOR290C, strain snf2, active compounds read low 0.934 | S. cerevisiae deletion strains, locus YOR316C, strain cot1, active compounds read low 1.03 | S. cerevisiae deletion strains, locus YPL051W, strain arl3, active compounds read low 0.975 | S. cerevisiae deletion strains, locus YPL055C, strain LGE1, active compounds read low 1.01 | S. cerevisiae deletion strains, locus YPL078C, strain atp4, active compounds read low 0.978 | S. cerevisiae deletion strains, locus YPL106C, strain sse1, active compounds read low 1.03 | S. cerevisiae deletion strains, locus YPL240C, strain hsp82, active compounds read low 0.984 | S. cerevisiae deletion strains, locus YPL241C, strain CIN2, active compounds read low 1.01 | S. cerevisiae deletion strains, locus YPL256C, strain CLN2, active compounds read low 0.953 | S. cerevisiae deletion strains, locus YPR119W, strain clb2, active compounds read low 1.03 | S. cerevisiae deletion strains, locus YPR141C, strain kar3, active compounds read low 1.03 | S. cerevisiae deletion strains, locus YPR163C, strain tif3, active compounds read low 1.02 | S. cerevisiae deletion strains, locus YPR167C, strain met16, active compounds read low 1.02 | S. cerevisiae deletion strains, strain wtn01, active compounds read low 1.02 | S. cerevisiae strains, strain wild type, active compounds read low 1.01
